The other results are listed elsewhere or left out. How many sequences the whole screen found active is unknown.
Target: furin, P09958
Assay: furin cleavage Z-score vs untreated control; higher = more cleavage, active = 3.5 or more, inactive = 1 or less, 8 variable residues between constant flanks
Description: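 Multiplexed peptide-cDNA fusion cleavage assay. 8-mer variable peptides flanked by constant Cys-Ala (N-term) and Ala-Gly-Asn-Ala-Ser-Ala-Ser-Ala (C-term) and conjugated to a cDNA oligonucleotide were bead-immobilised via the N-terminus. They were treated with purified furin at a 1:10 enzyme:substrate ratio in 50 mM HEPES pH 7.5, 1 mM CaCl2, 100 mM NaCl for 7.5, 15 or 30 min. Released cDNA was counted by next-generation sequencing, and log counts versus no-furin controls were lowess-adjusted and converted to robust Z-scores.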

furin, P09958, sequence (P09958 whole entry): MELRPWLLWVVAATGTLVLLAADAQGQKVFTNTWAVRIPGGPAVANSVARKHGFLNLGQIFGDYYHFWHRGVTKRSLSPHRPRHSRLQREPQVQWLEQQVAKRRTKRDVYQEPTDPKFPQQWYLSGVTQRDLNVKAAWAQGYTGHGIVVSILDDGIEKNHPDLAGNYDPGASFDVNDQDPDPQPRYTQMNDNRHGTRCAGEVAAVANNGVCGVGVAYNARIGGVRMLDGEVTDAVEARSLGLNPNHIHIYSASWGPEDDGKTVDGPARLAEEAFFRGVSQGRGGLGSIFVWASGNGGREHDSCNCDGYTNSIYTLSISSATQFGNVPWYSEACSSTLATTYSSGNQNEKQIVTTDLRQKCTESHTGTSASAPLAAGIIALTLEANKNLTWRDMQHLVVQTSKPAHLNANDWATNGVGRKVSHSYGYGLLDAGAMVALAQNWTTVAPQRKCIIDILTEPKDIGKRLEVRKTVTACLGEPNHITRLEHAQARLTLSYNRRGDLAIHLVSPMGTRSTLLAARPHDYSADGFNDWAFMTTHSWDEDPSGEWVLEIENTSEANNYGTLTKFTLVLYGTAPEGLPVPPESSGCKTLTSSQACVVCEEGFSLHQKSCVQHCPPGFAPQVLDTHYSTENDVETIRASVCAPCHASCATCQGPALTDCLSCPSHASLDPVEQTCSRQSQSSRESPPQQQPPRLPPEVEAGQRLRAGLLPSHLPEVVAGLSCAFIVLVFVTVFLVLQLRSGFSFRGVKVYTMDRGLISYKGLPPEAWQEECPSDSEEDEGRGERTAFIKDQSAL

Q: With CAMEECSQNLAGNASASA [HC1761] as the sequence, how does the “furin cleavage Z-score” value (7.5 min) read?
A: -0.233 (inactive)

Q: And the “furin cleavage Z-score” value (15 min)?
A: 0.845 (inactive)

Q: And the “furin cleavage Z-score” value (30 min)?
A: 0.876 (inactive)

Q: Which results are given for CAECEVPCHRAGNASASA [HC2460]?
A: furin cleavage Z-score (7.5 min): 1.55; furin cleavage Z-score (15 min): -0.187 (inactive); furin cleavage Z-score (30 min): 2.66

Q: With CAPAQRLARSAGNASASA [FS-1471] as the sequence, how does the “furin cleavage Z-score” value (7.5 min) read?
A: 10.2 (active)

Q: And the “furin cleavage Z-score” value (15 min)?
A: 11.3 (active)

Q: And the “furin cleavage Z-score” value (30 min)?
A: 9.54 (active)

Q: How did the “furin cleavage Z-score” value (7.5 min) turn out when CAHPSPLKRSAGNASASA [FS-597] was run?
A: -0.0472 (inactive)

Q: And the “furin cleavage Z-score” value (15 min)?
A: 2.27

Q: What about the “furin cleavage Z-score” value (30 min) of the same sequence?
A: 1.02

Q: For CALPCRPQRSAGNASASA [FS-612], which “furin cleavage Z-score” value (7.5 min) is on record?
A: 0.0451 (inactive)

Q: What about the “furin cleavage Z-score” value (15 min) of the same sequence?
A: 0.649 (inactive)

Q: What about the “furin cleavage Z-score” value (30 min) of the same sequence?
A: 1.4

Q: With CAPPQKAKRSAGNASASA [FS-70] as the sequence, how does the “furin cleavage Z-score” value (7.5 min) read?
A: 10.3 (active)

Q: What about the “furin cleavage Z-score” value (15 min) of the same sequence?
A: 12.4 (active)

Q: What about the “furin cleavage Z-score” value (30 min) of the same sequence?
A: 10.2 (active)

Q: CAPPQRTQRSAGNASASA [FS-1049] was tested. Which “furin cleavage Z-score” value (7.5 min) did it give?
A: 4.31 (active)

Q: What about the “furin cleavage Z-score” value (15 min) of the same sequence?
A: 5.78 (active)

Q: And the “furin cleavage Z-score” value (30 min)?
A: 6.79 (active)

Q: For CAKPSKLKRSAGNASASA [FS-546], which “furin cleavage Z-score” value (7.5 min) is on record?
A: 7.13 (active)

Q: And the “furin cleavage Z-score” value (15 min)?
A: 8.9 (active)

Q: What about the “furin cleavage Z-score” value (30 min) of the same sequence?
A: 7.35 (active)

Q: What does the source list for CAEIVTSTWVAGNASASA [HC2164]?
A: furin cleavage Z-score (7.5 min): -0.266 (inactive); furin cleavage Z-score (15 min): -1.49 (inactive); furin cleavage Z-score (30 min): 1.35

Q: Which results are given for CAVVCCSMSPAGNASASA [HC2099]?
A: furin cleavage Z-score (7.5 min): -0.463 (inactive); furin cleavage Z-score (15 min): -1.06 (inactive); furin cleavage Z-score (30 min): -1.28 (inactive)

Q: With CAREARGSSRAGNASASA [FS-2907] as the sequence, how does the “furin cleavage Z-score” value (7.5 min) read?
A: -0.25 (inactive)

Q: What about the “furin cleavage Z-score” value (15 min) of the same sequence?
A: -0.261 (inactive)

Q: And the “furin cleavage Z-score” value (30 min)?
A: -1.18 (inactive)

Q: How did the “furin cleavage Z-score” value (7.5 min) turn out when CAEKTTPCSGAGNASASA [HC1974] was run?
A: -1.24 (inactive)

Q: And the “furin cleavage Z-score” value (15 min)?
A: -0.951 (inactive)

Q: What about the “furin cleavage Z-score” value (30 min) of the same sequence?
A: -0.151 (inactive)

Q: How did the “furin cleavage Z-score” value (7.5 min) turn out when CALGLLQTASAGNASASA [HC1027] was run?
A: -0.682 (inactive)

Q: And the “furin cleavage Z-score” value (15 min)?
A: -0.203 (inactive)

Q: And the “furin cleavage Z-score” value (30 min)?
A: 0.0385 (inactive)

Q: What does the source list for CAVMAQLLRIAGNASASA [HC327]?
A: furin cleavage Z-score (7.5 min): -0.76 (inactive); furin cleavage Z-score (15 min): -0.535 (inactive); furin cleavage Z-score (30 min): -1.17 (inactive)

Q: With CAEVVTSTCVAGNASASA [HC2240] as the sequence, how does the “furin cleavage Z-score” value (7.5 min) read?
A: -0.298 (inactive)

Q: What about the “furin cleavage Z-score” value (15 min) of the same sequence?
A: -0.394 (inactive)

Q: And the “furin cleavage Z-score” value (30 min)?
A: -0.1 (inactive)

Q: What does the source list for CANPSVAATLAGNASASA [HC788]?
A: furin cleavage Z-score (7.5 min): -2.1 (inactive); furin cleavage Z-score (15 min): 0.787 (inactive); furin cleavage Z-score (30 min): 0.461 (inactive)

Q: With CAQPHRAQRSAGNASASA [FS-1153] as the sequence, how does the “furin cleavage Z-score” value (7.5 min) read?
A: 6.97 (active)

Q: What about the “furin cleavage Z-score” value (15 min) of the same sequence?
A: 6.29 (active)

Q: And the “furin cleavage Z-score” value (30 min)?
A: 6.74 (active)

Q: For CAKNIRRGRSAGNASASA [FS-342], which “furin cleavage Z-score” value (7.5 min) is on record?
A: 8.62 (active)

Q: What about the “furin cleavage Z-score” value (15 min) of the same sequence?
A: 9.43 (active)

Q: What about the “furin cleavage Z-score” value (30 min) of the same sequence?
A: 6.74 (active)

Q: How did the “furin cleavage Z-score” value (7.5 min) turn out when CAEYRRRGRSAGNASASA [FS-1123] was run?
A: 4.99 (active)

Q: What about the “furin cleavage Z-score” value (15 min) of the same sequence?
A: 5.3 (active)

Q: What about the “furin cleavage Z-score” value (30 min) of the same sequence?
A: 5.5 (active)

Q: Which results are given for CAEDTTPCSGAGNASASA [HC1971]?
A: furin cleavage Z-score (7.5 min): 0.299 (inactive); furin cleavage Z-score (15 min): -1.06 (inactive); furin cleavage Z-score (30 min): -0.5 (inactive)

Q: CAADGGCSGGAGNASASA [HC811] was tested. Which “furin cleavage Z-score” value (7.5 min) did it give?
A: -1.33 (inactive)

Q: What about the “furin cleavage Z-score” value (15 min) of the same sequence?
A: -0.697 (inactive)

Q: And the “furin cleavage Z-score” value (30 min)?
A: -0.396 (inactive)

Q: With CAERVTSTWVAGNASASA [HC2173] as the sequence, how does the “furin cleavage Z-score” value (7.5 min) read?
A: -0.173 (inactive)

Q: What about the “furin cleavage Z-score” value (15 min) of the same sequence?
A: -0.632 (inactive)

Q: What about the “furin cleavage Z-score” value (30 min) of the same sequence?
A: -2.09 (inactive)

Q: How did the “furin cleavage Z-score” value (7.5 min) turn out when CARPKKRAETAGNASASA [FS-1760] was run?
A: -0.848 (inactive)

Q: What about the “furin cleavage Z-score” value (15 min) of the same sequence?
A: 2.01

Q: What about the “furin cleavage Z-score” value (30 min) of the same sequence?
A: 0.187 (inactive)

Q: How did the “furin cleavage Z-score” value (7.5 min) turn out when CARPQRLIDHAGNASASA [FS-3020] was run?
A: -0.401 (inactive)

Q: And the “furin cleavage Z-score” value (15 min)?
A: -0.141 (inactive)

Q: What about the “furin cleavage Z-score” value (30 min) of the same sequence?
A: -0.235 (inactive)

From the supplement of paper PMC3545927
